The nature of assay [1]: ATG_RORE_CIS: Attagene CIS-FACTORIAL HepG2 Assay for human RAR-related Orphan Receptor Element (RORE) (AID 2282959). Particulars: HepG2 Attagene cis-factorial RORE reporter, mRNA; actives raise or lower the signal. A digest of the protocol: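 RORE reporter transcripts reflecting endogenous factor activity were read after 24 h compound exposure of transfected HepG2 cells, using reverse transcription, PCR, fluorescent labelling and capillary electrophoresis sizing. Gain or loss fitted against DMSO.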

A short description of assay [2]: ATG_Sox_CIS: Attagene CIS-FACTORIAL HepG2 Assay for human SRY-box transcription factor (SOX) (AID 2282960). The settings on record: HepG2 Attagene cis-factorial SOX reporter, mRNA; actives raise or lower the signal. The procedure, abridged:
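Reporter transcripts, measured by RT-PCR and capillary electrophoresis of labelled fragments, report endogenous SOX transcription factor activity. Transiently transfected human HepG2 cells receive chemical for 24 h; changes in either direction are fitted relative to DMSO.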

For assay [3], the target named is Transcription factor Sp1 (Homo sapiens) (UniProt P08047). Description: ATG_Sp1_CIS: Attagene CIS-FACTORIAL HepG2 Assay for human Specificity Protein 1 (Sp1) (AID 2282961). The settings on record: HepG2 Sp1 cis-reporter transcription, actives raise or lower the signal. A digest of the protocol:
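Read-out is reporter transcript level, measured by RT-PCR and fluorescent capillary electrophoresis after 24 h chemical treatment. System: transiently transfected HepG2 cells reporting endogenous transcription factor activity; gain or loss fitted against DMSO baseline.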

The nature of assay [4]: ATG_SREBP_CIS: Attagene CIS-FACTORIAL HepG2 Assay for human Sterol Regulatory Element Binding (SREBP) (AID 2282962). Particulars: HepG2 Attagene cis-factorial SREBP reporter, mRNA; actives raise or lower the signal. The procedure, abridged: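 In this cis-format assay, HepG2 liver cells express reporters controlled by promoter elements responsive to native transcription factors. Exposure lasts 24 h; reporter mRNA fluorescence from capillary electrophoresis gives the signal, fitted bidirectionally against DMSO.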

For assay [5], the target named is Signal transducer and activator of transcription 3 (Homo sapiens) (UniProt P40763). The assay is described as follows: ATG_STAT3_CIS: Attagene CIS-FACTORIAL HepG2 Assay for human Signal Transducer and Activator of Transcription 3 (STAT3) (AID 2282963). The settings on record: HepG2, Attagene cis-factorial STAT3 reporter transcription; actives raise or lower the signal. A digest of the protocol:
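Readout is reporter transcript quantified by RT-PCR and capillary electrophoresis, with 6-FAM primer extension and HpaI digestion. Total RNA is taken 24 h after dosing transiently transfected HepG2 carrying cis-regulated reporter units. Bidirectional fit against DMSO.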

The nature of assay [6]: ATG_TA_CIS: Attagene CIS-FACTORIAL HepG2 Assay for human TA Basal Promoter (AID 2282964). Particulars: HepG2 Attagene CIS-factorial TA basal promoter reporter; actives raise or lower the signal. A digest of the protocol: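 Multiplexed mRNA reporter assay, HepG2, 24 h. Reporter cDNA amplified, 6-FAM primer-extended, HpaI-cut, CE-sized; DMSO = negative control and baseline.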

Assay [7] is described as follows: ATG_TCF_b_cat_CIS: Attagene CIS-FACTORIAL HepG2 Assay for human T-Cell-Factor with beta-catenin (TCF/b-cat) (AID 2282965). The settings on record: HepG2 TCF/beta-catenin cis-reporter transcription, actives raise or lower the signal. The procedure, abridged: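 Endogenous transcription factor activity is captured through cis-promoter reporter constructs transiently introduced into human HepG2 liver cells. Induced reporter mRNA is measured after 24 h and fitted bidirectionally relative to DMSO.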

Assay [8] can be described thus: ATG_TAL_CIS: Attagene CIS-FACTORIAL HepG2 Assay for human TAL Basal Promoter (AID 2282966).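 Also: background control endpoint measuring basal TAL promoter reporter mRNA not a specific factor.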 The settings on record: HepG2 Attagene cis-factorial TAL promoter reporter; actives raise or lower the signal. The procedure, abridged: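 Human hepatoma HepG2 cells, transfected with promoter-regulated reporter units, were treated 24 h. Reporter transcript levels, measured through RT-PCR and capillary electrophoresis, were fitted for gain or loss relative to DMSO.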

The nature of assay [9]: ATG_TGFb_CIS: Attagene CIS-FACTORIAL HepG2 Assay for human Transforming Growth Factor (TGF) (AID 2282967). The settings on record: HepG2 Attagene CIS TGFb reporter, mRNA transcription; actives raise or lower the signal. The procedure, abridged: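 Transcript-level reporter readout: HepG2 transfectants, 24 h exposure, RNA to cDNA, reporter-specific PCR, fluorescent primer extension, capillary sizing against ROX standards. Gain- or loss-of-signal relative to DMSO.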

The target of assay [10] is X-box-binding protein 1 (Homo sapiens) (UniProt P17861). The assay is described as follows: ATG_Xbp1_CIS: Attagene CIS-FACTORIAL HepG2 Assay for human X-box Binding Protein 1 (XBP1) (AID 2282972). The settings on record: HepG2 XBP1 cis-element reporter, Attagene multiplex; actives raise or lower the signal. The procedure, abridged: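 Changes in reporter transcript abundance, read by RT-PCR and capillary electrophoresis, reflect endogenous transcription factor activity. Transfected HepG2 cells received compound for 24 hours; DMSO defined baseline for bidirectional analysis.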
Sequence of X-box-binding protein 1 (Homo sapiens) (P17861 whole entry, looked up): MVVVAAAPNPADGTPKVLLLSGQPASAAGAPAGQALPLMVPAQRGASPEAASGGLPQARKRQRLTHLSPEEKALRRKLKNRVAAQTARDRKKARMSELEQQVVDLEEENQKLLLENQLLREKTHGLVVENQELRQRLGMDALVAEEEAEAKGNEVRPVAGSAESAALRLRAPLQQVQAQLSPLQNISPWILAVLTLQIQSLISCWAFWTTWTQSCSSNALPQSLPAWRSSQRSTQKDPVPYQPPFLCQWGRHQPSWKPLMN

Assay [11] can be described thus: ATG_M_19_TRANS: Attagene TRANS-FACTORIAL HepG2 Assay for M19 Transcription Factor (Internal Marker) (AID 2282974; active = hit-call score of the fitted dose curve at least 0.9, where 1 is the maximum). The settings on record: HepG2 Attagene TRANS-FACTORIAL M19 internal marker reporter. A digest of the protocol: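 Background-control readout: after 24 h chemical exposure of transfected HepG2 carrying GAL4-driven reporter units, RNA was reverse-transcribed, amplified, fluorescently labeled and sized by capillary electrophoresis; gain-of-signal fit against DMSO.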

Assay [12] in a line: ATG_GAL4_TRANS: Attagene TRANS-FACTORIAL HepG2 Assay for GAL4 (Internal Marker) (AID 2282976; active = hit-call score of the fitted dose curve at least 0.9, where 1 is the maximum). Particulars: HepG2 Attagene TRANS GAL4 internal marker reporter. A digest of the protocol: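 Liver HepG2 line bearing multiplexed GAL4-UAS reporter constructs; 24 h chemical treatment. Transcripts were quantified as fluorescent fragments on capillary electrophoresis after RT-PCR and HpaI cut, with activity fitted upward from DMSO.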

Assay [13] addresses Glucocorticoid receptor (Homo sapiens) (UniProt P04150). Description: ATG_GR_TRANS: Attagene TRANS-FACTORIAL HepG2 Assay for human Glucocorticoid Receptor (GR) (AID 2282978; active = hit-call score of the fitted dose curve at least 0.9, where 1 is the maximum;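 also: activators score as hits since higher reporter transcript over DMSO is fitted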). Particulars: HepG2 Attagene TRANS GR reporter, mRNA transcription. The procedure, abridged:
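Readout is reporter transcript from a chimeric GR-Gal4 acting on GAL4-UAS in transfected human HepG2 liver cells after 24 h exposure, quantified by RT-PCR and capillary electrophoresis. Activation fitted upward against DMSO.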

In assay [14] the target is Bile acid receptor (Homo sapiens) (UniProt Q96RI1). Description: ATG_FXR_TRANS: Attagene TRANS-FACTORIAL HepG2 Assay for Farnesoid X Receptor (FXR) (AID 2282979; active = hit-call score of the fitted dose curve at least 0.9, where 1 is the maximum;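 also: hits raise reporter mRNA above DMSO so AC50 marks FXR activation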). The settings on record: HepG2 Attagene TRANS FXR-GAL4 reporter transcription. A digest of the protocol: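 After 24 h chemical treatment of transfected HepG2 cells, GAL4-UAS reporter transcripts driven by an exogenous FXR-GAL4 fusion were measured by RT-PCR and capillary electrophoresis. Increases over DMSO were fitted.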
Sequence of Bile acid receptor (Homo sapiens) (Q96RI1 whole entry, looked up, the tested form may be a part): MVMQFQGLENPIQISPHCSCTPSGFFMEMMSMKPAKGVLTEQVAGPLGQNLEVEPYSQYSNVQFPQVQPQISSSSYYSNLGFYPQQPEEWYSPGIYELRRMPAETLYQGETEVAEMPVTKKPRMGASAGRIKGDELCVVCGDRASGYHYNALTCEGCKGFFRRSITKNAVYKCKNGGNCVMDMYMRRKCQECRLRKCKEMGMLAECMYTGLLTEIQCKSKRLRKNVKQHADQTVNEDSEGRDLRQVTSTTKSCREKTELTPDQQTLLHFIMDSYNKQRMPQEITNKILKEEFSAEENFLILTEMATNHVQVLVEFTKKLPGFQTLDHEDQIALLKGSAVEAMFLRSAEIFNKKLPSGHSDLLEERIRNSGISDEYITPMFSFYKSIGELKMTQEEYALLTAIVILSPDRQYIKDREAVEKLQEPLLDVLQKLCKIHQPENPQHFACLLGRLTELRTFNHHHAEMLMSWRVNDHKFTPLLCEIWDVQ

Assay [15] deals with Nuclear receptor subfamily 1 group I member 3 (Homo sapiens) (UniProt Q14994). The assay is described as follows: ATG_CAR_TRANS: Attagene TRANS-FACTORIAL HepG2 Assay for human Constitutive Androstane Receptor (CAR) (AID 2282969; active = hit-call score of the fitted dose curve at least 0.9, where 1 is the maximum;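 also: activators raise reporter mRNA above DMSO so AC50 marks induction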). Particulars: HepG2 Attagene TRANS-FACTORIAL CAR reporter. A digest of the protocol:
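Signal is reporter mRNA induction relative to DMSO, measured 24 h after dosing by RT-PCR with fluorescent primer extension and capillary electrophoresis. Human HepG2 liver cells carried transiently transfected chimeric NR-Gal4/GAL4-UAS reporter constructs.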

The target in assay [16] is Steroid hormone receptor ERR1 (Homo sapiens) (UniProt P11474). Description: ATG_ERRa_TRANS: Attagene TRANS-FACTORIAL HepG2 Assay for human Estrogen-Related Receptor alpha (ERRa) (AID 2282971; active = hit-call score of the fitted dose curve at least 0.9, where 1 is the maximum). Particulars: HepG2 Attagene TRANS reporter, ERRa transactivation. The procedure, abridged: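 Signal gain relative to DMSO for an ERRa-Gal4 chimeric receptor, read as reporter mRNA by RT-PCR/capillary electrophoresis. Human HepG2 liver cells, transient multiplex reporter transfection, 24 h chemical exposure.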
Sequence of Steroid hormone receptor ERR1 (Homo sapiens) (P11474 whole entry, looked up, the tested form may be a part): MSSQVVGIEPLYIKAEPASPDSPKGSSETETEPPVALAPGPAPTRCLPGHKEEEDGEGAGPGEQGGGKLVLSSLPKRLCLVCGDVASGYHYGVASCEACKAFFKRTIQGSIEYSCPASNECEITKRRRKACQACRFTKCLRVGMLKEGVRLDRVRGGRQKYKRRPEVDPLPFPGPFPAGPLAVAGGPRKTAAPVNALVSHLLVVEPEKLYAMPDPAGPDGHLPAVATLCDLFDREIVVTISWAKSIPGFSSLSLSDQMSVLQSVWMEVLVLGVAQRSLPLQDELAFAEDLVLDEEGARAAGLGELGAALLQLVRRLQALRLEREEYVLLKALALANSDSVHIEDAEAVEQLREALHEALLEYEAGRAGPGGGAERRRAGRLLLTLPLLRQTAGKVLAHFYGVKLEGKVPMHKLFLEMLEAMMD

For assay [17], the target named is Estrogen-related receptor gamma (Homo sapiens) (UniProt P62508). The assay is described as follows: ATG_ERRg_TRANS: Attagene TRANS-FACTORIAL HepG2 Assay for human Estrogen-Related Receptor gamma (ERRg) (AID 2282977; active = hit-call score of the fitted dose curve at least 0.9, where 1 is the maximum;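 also: hits increase reporter signal over DMSO so potencies reflect activators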). The settings on record: HepG2 Attagene TRANS reporter, ERRg transactivation. A digest of the protocol:
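Induction of reporter transcripts through a chimeric NR-Gal4 protein is quantified in transfected human HepG2 liver cells after 24 h chemical exposure, using RT-PCR with capillary electrophoresis detection and DMSO as baseline.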

Assay [18] can be described thus: ATG_VDRE_CIS: Attagene CIS-FACTORIAL HepG2 Assay for human Vitamin D Receptor Element (VDRE) (AID 2282968). The settings on record: HepG2 VDRE cis-reporter transcription, actives raise or lower the signal. A digest of the protocol: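 Readout is VDRE-driven reporter mRNA reflecting endogenous factor activity in human HepG2 cells, sampled 24 h post-dose. Quantification used labelled RT-PCR products separated by capillary electrophoresis; bidirectional analysis relative to DMSO.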

For assay [19], the target named is Estrogen receptor (Homo sapiens) (UniProt P03372). The assay is described as follows: ATG_ERa_TRANS: Attagene TRANS-FACTORIAL HepG2 Assay for human Estrogen Receptor alpha (ERa) (AID 2282970; active = hit-call score of the fitted dose curve at least 0.9, where 1 is the maximum). The settings on record: HepG2 Attagene TRANS ERa GAL4 reporter, mRNA. A digest of the protocol: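 Signal derives from fluorescence of labelled reporter PCR fragments separated by capillary electrophoresis. HepG2 cells transiently carrying multiple GAL4-UAS reporter units were treated 24 hours, and induction above DMSO baseline was fitted as activity.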
Sequence of Estrogen receptor (Homo sapiens) (P03372 whole entry, looked up, the tested form may be a part): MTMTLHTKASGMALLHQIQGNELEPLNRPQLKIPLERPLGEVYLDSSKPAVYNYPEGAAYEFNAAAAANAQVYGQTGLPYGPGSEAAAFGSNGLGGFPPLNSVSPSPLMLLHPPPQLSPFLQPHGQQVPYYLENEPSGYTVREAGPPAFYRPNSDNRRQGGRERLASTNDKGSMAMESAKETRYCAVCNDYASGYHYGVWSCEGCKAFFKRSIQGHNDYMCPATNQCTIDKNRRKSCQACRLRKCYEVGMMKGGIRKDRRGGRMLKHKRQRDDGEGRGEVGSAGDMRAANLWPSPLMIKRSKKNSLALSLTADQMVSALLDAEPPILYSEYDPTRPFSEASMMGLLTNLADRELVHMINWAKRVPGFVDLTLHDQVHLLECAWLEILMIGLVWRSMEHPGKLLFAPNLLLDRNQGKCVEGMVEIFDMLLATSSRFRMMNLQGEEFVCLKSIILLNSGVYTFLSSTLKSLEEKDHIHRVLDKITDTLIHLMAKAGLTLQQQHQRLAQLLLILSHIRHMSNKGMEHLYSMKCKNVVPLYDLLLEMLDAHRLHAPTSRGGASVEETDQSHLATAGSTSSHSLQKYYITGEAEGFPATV

Structures are written as SMILES. Inconclusive results are not listed. Activity calls are given as the source filed them. The calls were made as follows, unless noted: active = hit-call score of the fitted dose curve at least 0.9, where 1 is the maximum; inactive = score below 0.9.

Sequence of Nuclear receptor subfamily 1 group I member 3 (Homo sapiens) (Q14994 whole entry, looked up, the tested form may be a part): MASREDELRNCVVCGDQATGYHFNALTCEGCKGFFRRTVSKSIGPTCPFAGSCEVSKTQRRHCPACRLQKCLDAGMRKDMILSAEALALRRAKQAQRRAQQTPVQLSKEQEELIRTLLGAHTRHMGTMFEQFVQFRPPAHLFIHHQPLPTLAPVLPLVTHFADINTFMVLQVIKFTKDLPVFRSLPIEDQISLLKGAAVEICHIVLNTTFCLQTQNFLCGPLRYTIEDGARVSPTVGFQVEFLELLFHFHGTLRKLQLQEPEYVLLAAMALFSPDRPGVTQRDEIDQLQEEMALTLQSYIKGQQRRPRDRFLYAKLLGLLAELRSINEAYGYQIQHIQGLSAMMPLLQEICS
Sequence of Glucocorticoid receptor (Homo sapiens) (P04150 whole entry, looked up, the tested form may be a part): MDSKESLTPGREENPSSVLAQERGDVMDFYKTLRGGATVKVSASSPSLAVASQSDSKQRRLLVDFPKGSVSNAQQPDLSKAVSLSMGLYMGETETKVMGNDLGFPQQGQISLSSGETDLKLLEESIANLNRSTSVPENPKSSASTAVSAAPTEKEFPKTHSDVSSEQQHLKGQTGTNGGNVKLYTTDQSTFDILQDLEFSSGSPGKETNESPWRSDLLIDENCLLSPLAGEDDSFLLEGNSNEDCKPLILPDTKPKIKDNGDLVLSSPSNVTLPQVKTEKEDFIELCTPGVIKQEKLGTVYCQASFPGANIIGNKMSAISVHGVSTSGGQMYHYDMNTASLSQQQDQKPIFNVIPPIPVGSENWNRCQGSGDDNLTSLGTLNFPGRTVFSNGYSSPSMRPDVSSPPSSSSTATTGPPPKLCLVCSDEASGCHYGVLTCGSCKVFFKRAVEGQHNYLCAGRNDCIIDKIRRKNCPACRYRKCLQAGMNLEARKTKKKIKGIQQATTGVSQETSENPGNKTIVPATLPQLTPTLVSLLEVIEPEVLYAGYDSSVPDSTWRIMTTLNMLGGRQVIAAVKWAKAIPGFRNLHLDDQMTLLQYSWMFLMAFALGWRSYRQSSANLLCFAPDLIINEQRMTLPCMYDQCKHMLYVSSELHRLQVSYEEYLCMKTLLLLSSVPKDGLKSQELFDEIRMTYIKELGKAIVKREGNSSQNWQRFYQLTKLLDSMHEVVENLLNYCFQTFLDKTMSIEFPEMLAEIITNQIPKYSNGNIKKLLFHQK
Sequence of Signal transducer and activator of transcription 3 (Homo sapiens) (P40763 whole entry, looked up): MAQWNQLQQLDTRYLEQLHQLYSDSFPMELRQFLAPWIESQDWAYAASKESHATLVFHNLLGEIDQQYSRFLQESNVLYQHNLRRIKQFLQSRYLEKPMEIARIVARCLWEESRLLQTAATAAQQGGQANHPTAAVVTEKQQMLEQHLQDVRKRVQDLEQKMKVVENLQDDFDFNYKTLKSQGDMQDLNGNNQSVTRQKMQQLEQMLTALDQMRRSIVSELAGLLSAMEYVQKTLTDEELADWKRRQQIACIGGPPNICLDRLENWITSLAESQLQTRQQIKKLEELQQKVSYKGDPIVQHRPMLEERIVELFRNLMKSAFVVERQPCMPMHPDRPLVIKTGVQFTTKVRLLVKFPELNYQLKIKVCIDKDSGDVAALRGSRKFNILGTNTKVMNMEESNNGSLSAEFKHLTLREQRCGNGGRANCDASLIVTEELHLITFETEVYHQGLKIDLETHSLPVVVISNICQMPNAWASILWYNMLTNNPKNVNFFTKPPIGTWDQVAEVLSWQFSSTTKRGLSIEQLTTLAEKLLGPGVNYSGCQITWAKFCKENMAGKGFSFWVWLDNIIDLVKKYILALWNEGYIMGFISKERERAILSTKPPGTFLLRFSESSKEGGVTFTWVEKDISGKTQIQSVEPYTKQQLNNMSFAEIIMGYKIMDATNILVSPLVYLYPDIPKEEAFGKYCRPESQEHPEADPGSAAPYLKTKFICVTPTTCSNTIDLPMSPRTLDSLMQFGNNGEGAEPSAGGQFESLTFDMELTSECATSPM
Sequence of Transcription factor Sp1 (Homo sapiens) (P08047 whole entry, looked up): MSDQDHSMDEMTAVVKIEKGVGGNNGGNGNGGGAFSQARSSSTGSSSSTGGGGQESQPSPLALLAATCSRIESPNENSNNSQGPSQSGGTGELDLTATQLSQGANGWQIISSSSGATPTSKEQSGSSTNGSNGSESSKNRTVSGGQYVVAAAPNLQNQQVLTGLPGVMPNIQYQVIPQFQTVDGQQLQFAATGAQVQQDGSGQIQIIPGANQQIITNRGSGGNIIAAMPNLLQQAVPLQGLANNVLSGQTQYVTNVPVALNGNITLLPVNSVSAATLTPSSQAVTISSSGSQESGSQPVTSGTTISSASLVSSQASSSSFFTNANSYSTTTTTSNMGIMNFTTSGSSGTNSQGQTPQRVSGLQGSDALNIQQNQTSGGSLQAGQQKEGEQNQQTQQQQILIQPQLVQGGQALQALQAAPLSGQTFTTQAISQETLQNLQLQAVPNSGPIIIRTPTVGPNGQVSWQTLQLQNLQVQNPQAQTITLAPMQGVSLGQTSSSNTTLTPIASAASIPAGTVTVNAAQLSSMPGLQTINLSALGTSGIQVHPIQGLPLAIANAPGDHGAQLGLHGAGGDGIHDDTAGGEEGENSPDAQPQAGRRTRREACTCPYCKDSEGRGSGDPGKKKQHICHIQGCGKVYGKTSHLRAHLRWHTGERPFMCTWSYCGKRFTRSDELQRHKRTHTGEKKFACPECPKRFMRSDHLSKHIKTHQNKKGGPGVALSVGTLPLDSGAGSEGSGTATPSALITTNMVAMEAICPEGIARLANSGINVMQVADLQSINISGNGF
Sequence of Estrogen-related receptor gamma (Homo sapiens) (P62508 whole entry, looked up, the tested form may be a part): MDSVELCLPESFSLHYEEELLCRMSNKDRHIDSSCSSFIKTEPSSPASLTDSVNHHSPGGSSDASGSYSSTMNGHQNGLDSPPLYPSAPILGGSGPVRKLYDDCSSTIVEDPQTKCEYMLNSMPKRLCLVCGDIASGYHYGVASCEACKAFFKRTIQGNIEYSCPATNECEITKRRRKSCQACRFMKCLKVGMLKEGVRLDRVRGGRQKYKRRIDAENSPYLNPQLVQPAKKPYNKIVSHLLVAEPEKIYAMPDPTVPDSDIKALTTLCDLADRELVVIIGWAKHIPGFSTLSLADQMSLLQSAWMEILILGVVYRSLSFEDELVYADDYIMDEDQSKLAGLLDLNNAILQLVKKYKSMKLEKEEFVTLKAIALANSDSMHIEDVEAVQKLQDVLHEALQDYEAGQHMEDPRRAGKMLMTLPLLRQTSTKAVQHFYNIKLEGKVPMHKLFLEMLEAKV

As to `CN(N=O)C(N)=O`, the molecule was classed as inactive in assay [1], in [2], in [3], in [4], in [5] and in assay [6]. Also, the molecule was called inactive in assay [7], in [8], in assay [9], in assay [10], in assay [11] and in [12]. Also, the outcome in [13] and in [14] was inactive.

`Oc1cc(Cl)c(Cl)cc1Cl`: the concentration at half-maximal activity (AC50) was 46.2 µM (active) in assay [1], 58.2 µM (active) in assay [3], 136 µM (active) in assay [4] and 59 µM (active) in assay [10]. The molecule was called inactive in assay [2], in assay [5], in assay [6], in [7], in assay [8] and in [9]. In addition, the result in [12] was inactive.

As for `ClCCCCl`, the molecule was called inactive in [1], in assay [2], in assay [3], in [4], in assay [5] and in [6]. Also, the molecule was called inactive in assay [7], in [8], in assay [9], in [15], in assay [10] and in assay [13]. Also, the outcome in assay [14] was inactive.

On to `COc1ccccc1N`, for which the molecule was classed as inactive in assay [1], in [2], in [3], in assay [4], in assay [5] and in assay [6]. For the same molecule, the outcome in assay [7], in [8], in assay [9], in [16], in assay [10] and in assay [11] was inactive. For the same molecule, the result in assay [12] and in assay [17] was inactive.

Consider `ClCc1ccccc1Cl`, for which the call in assay [1], in assay [4], in assay [5], in assay [6], in assay [7] and in assay [8] was inactive. For the same molecule, the outcome in assay [9], in assay [11] and in assay [17] was inactive. In addition, the AC50 in assay [2] is 120 µM (active); in assay [3], 100 µM (active); in assay [10], 100 µM (active).

`Oc1c(Br)cc(Br)cc1Br`: the AC50 is 40.6 µM (active) in assay [1]; 25.9 µM (active) in assay [3]; 65.7 µM (active) in [6]; 156 µM (active) in assay [9]; 42 µM (active) in [10]. Also, the result in [2], in assay [4], in assay [5], in assay [7], in [8] and in assay [15] was inactive. In addition, in assay [11], the call was inactive.

As to `O=S(=O)(c1ccc(Cl)cc1)c1cc(Cl)c(Cl)cc1Cl`, the outcome in assay [1], in assay [2], in [3], in assay [5], in assay [6] and in assay [8] was inactive. Besides, the molecule was called inactive in assay [9], in assay [15], in [19], in assay [10], in assay [12] and in assay [13]. Besides, the result in assay [14] was inactive. Also, the AC50 was 14.5 µM (active) in assay [4] and 2.79 µM (active) in assay [18].

The values above are taken from PubChem BioAssay (EPA / NIEHS).
